This is a sample that favours compounds with a hit; in the whole collection about 2.2% have one here.
Plk1 PBD FP: Plk1 (human) PBD binding inhibition; P53350; Plk1 PBD phosphopeptide binding, fluorescence polarization; inhibition, %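 (tested at about 20 µM)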; 97,000 compounds, 0.13% hits; in the data active means inhibition above about 34%, passing the limit was not always enough
Target sequence (P53350 whole entry, looked up): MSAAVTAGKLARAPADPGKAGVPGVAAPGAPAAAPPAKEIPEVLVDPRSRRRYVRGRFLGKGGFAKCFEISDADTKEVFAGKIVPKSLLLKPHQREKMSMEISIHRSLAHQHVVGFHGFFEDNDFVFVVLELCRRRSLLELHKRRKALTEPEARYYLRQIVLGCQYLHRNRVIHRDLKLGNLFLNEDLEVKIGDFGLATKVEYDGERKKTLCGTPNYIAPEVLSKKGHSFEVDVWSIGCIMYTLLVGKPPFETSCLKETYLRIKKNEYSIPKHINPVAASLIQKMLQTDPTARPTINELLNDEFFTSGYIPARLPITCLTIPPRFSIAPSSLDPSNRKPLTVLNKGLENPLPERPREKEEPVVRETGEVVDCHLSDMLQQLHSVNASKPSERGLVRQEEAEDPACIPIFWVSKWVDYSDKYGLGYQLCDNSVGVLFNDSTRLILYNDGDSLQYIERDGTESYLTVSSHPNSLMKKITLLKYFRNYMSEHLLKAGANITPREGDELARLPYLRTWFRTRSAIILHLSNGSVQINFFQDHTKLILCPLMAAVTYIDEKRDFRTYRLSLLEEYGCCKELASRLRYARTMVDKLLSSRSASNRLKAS
NFkB transloc pot: enhances IL-1B driven NFkB nuclear translocation; AID 819; activation, % at 2 µM; HUVEC IL-1B NFkB p65 nuclear translocation imaging; 94,000 compounds, 0.3% hits;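 active means activation above 40%, about the mean plus 3 SD, also judged a hit on visual image review; inconclusive means activation above 40% but not a hit on visual review; inactive means activation not above 40% and no visual hit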;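 further: percent activation is computed from the nuclear over cytoplasmic p65 intensity ratio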
IL1B NFkB inh: blocks IL-1B driven NFkB nuclear translocation in HUVEC cells; HUVEC IL-1B NFkB p65 nuclear translocation imaging; inhibition, % at 2 µM; 94,000 compounds, 0.43% hits;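 active means inhibition above about 30% together with a positive call from visual inspection of the well image, limit read from the data; inconclusive means inhibition above a set limit but visual check negative; inactive means inhibition not above a set limit, visual check negative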;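 further: nuclear over cytoplasmic p65 intensity ratio measured by imaging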
PLK1 inh: inhibitors of human PLK1 kinase; AID 619; recombinant PLK1 kinase, TR-FRET peptide phosphorylation; inhibition, % at 10 µM; 97,000 compounds, 0.53% hits;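 active means inhibition of 50% or more in the single-concentration screen; inactive means inhibition below 50%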
Pyk2 oligo antag: blocks oligomerization of human Pyk2 in cells. AID 1347419. 99,000 compounds, 0.83% hits. Q293 cells, Pyk2 FERM NanoBiT luminescence; active compounds read low. z-score (the deposit names both 25 µM and 10 µM);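 active means Z-score of -3 or lower, scaled per plate to the spread of control and sample wells; inactive means z-score above -3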;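 further: negative z-score means lost luminescence so less FERM oligomerization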
IL1B cytotox: toxic to HUVEC cells under IL-1B stimulation. 94,000 compounds, 0.41% hits. cell count reduction, % at 2 µM. AID 845. HUVEC cell count loss, Hoechst imaging, IL-1B stimulated;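 active means cell count reduction more than 3 SD above the screen-wide mean, cut at about 70% in these data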
Numbers stand for hits; - = inactive; ? = inconclusive; . = not tested or not shown.

SMILES	Plk1 PBD FP	NFkB transloc pot	IL1B NFkB inh	PLK1 inh	Pyk2 oligo antag	IL1B cytotox
COc1cccc(Cn2c(NCC(C)C)nc3c2c(=O)n(C)c(=O)n3C)c1	-	-	-	-	-	73.5
CS(=O)(=O)c1ccc2nc(N)sc2c1	-	-	-	-	-	-
Cc1cc(C)cc(OCC(=O)Nc2ccc(F)cc2)c1	-	-	-	-	-	84
COc1ccccc1NC(=O)C(C)NS(=O)(=O)c1ccccc1 (configuration not stated)	-	-	-	-	-	73.3
N#CCC(CNc1ncc(C(F)(F)F)cc1Cl)OC(=O)c1ccc(Cl)cc1Cl (configuration not stated)	-	-	-	-	-	-
Cc1nn(-c2ccccc2)c2c1C(=O)N(Cc1ccccc1)C(=O)C(C)(C)C2	-	-	-	-	-	-
Cc1ccc(-n2c(C)cc(C(=O)COc3c(CO)cc(F)cc3CO)c2C)cc1C	.	.	.	.	-	.
CCOC(=O)C1=C(C)Nc2ccc(C)cc2S1	-	-	-	-	-	-
Cc1cc(-c2ccccc2)nc(N2CCC(C(=O)NCC3CCCCC3)CC2)n1	-	-	-	-	.	-
O=C(O)c1cc(NCc2ccc3c(c2)OCO3)ccc1N1CCOCC1	-	-	54	-	-	-
Cc1ccc(C(=O)N2CCN(c3ccc(Cl)cc3)CC2)cc1	-	-	-	-	-	88.1
C#CCn1c(S(=O)(=O)Cc2ccccc2Cl)nc(-c2ccccc2)c1-c1ccccc1	-	-	-	-	-3.53	-
CCOC(=O)C1=C(C)NC2=C(C(=O)CC(c3cccs3)C2)C1c1cccs1 (configuration not stated)	-	-	-	-	-3.33	-
Cc1nn(C(=O)c2c([N+](=O)[O-])cnn2C)c(C)c1Cl	-	-	-	-	-	-
COc1ccccc1C(c1nnnn1Cc1ccccc1)N1CCN(c2nc3ccccc3s2)CC1 (configuration not stated)	.	.	.	.	-3.83	.
Cc1ccc(-c2ccc(=O)[nH]n2)cc1	-	-	98	-	-	82
COC(=O)c1cc(Cl)c(NC(=O)c2cc3ccccc3o2)cc1OC	-	-	-	-	-	-
Cn1cc(S(=O)(=O)N2CCN(c3cccc(C(F)(F)F)c3)CC2)c(=O)n(C)c1=O	-	-	56	-	.	-
CCCCCC(=O)NC(NC(=S)N1CCOCC1)C(Cl)(Cl)Cl (configuration not stated)	-	-	-	-	-	-
O=C(CNc1cc(S(=O)(=O)N2CCCC2)ccc1OCC(F)(F)F)Nc1ccc(SC(F)F)cc1	.	.	.	.	-	.
CCn1c(SCC(=O)NCc2ccco2)nnc1-c1c[nH]c2ccccc12	-	-	-	-	-	-
Cc1ccc2c(c1)/C(=N/O)CCS2	-	.	.	-	-	.
CCN(CC(=O)Nc1ccc([N+](=O)[O-])cc1OC)c1ccccc1	-	-	-	-	-	-
N#Cc1sc2nc3c(c(-c4ccco4)c2c1N)CCCC3	-	-	-	-	-	-
CC(C)(C)c1ccc(C(=O)Nc2cccc3c(=O)[nH][nH]c(=O)c23)cc1	.	.	.	.	-	.
SMILES	Plk1 PBD FP	NFkB transloc pot	IL1B NFkB inh	PLK1 inh	Pyk2 oligo antag	IL1B cytotox
O=C(CSCc1ccc(Br)cc1)N1CCOCC1	-	42	-	-	-	-
Cc1ccccc1NC1=C/C(=N\S(=O)(=O)c2cccs2)c2ccccc2C1=O	-	-	-	-	-3.98	-
Cc1cccc(NC(=O)C2NC(=O)CC2c2ccccc2)c1C (configuration not stated)	-	-	-	-	.	-
COc1ccc(N=C2NC(=O)S/C2=C\c2ccc(N(C)C)cc2)cc1	-	-	-	-	-3.08	-
CCSc1nc2ccccc2n1CC(N)=O	-	-	-	-	-	-
Cc1c(-c2cccs2)[n+](=O)c2c(n1[O-])CCCCC2	-	-	-	-	-	-
CCCN(CCC)S(=O)(=O)c1ccc(NC(=O)Cc2cccs2)cc1	-	-	-	-	-	-
CCOc1cc(C)c(C(C)C)cc1S(=O)(=O)NCc1ccccn1	-	-	100.3	-	-	84.6
O=C(CC(=O)c1cc(Cl)ccc1O)c1ccccc1	-	-	-	-	-	89.1
CCCCOC(=O)/C(=C\c1ccc([N+](=O)[O-])o1)NC(=O)c1ccccc1	-	-	-	-	-	-
CC(=O)OCc1c(C(F)(F)F)nn(C)c1SCc1ccc(Cl)cc1	-	-	-	-	-	-
Cc1[nH]nc2c1C(c1cccnc1)N(c1ccc(Br)cc1)C2=O (configuration not stated)	-	-	-	-	-4	-
COc1cccc(O[C@@H]2O[C@@H]3COC(C)(C)O[C@H]3[C@H](O)[C@H]2NC(C)=O)c1	-	-	-	-	-	-
CCOC(=O)C1CCN(C(=O)CCNC(=O)c2cc(OC)c(OC)c(OC)c2)CC1	-	-	-	-	-	-
C=CCSc1nnc(-c2c[nH]c3ccccc23)n1CC	-	.	.	61.4	.	.
CCOC(=O)c1[nH]c2cc3c(cc2c1NC(=O)CN1CCC(C)CC1)OCO3	-	-	98	-	-	86
Cn1c(=O)c2c(nc(NCCO)n2CCc2ccccc2)n(C)c1=O	.	.	.	.	-	.
CCOC(=O)C(C)Sc1cc(CS(=O)(=O)c2ccccc2)nc(-c2ccccc2)n1 (configuration not stated)	-	-	-	-	-	-
Cc1onc(-c2ccccc2Cl)c1C(=O)Nc1cc(=O)n(C)c(=O)n1C	-	-	-	-	-	88.8
CC(=O)c1cccc(NC(=O)Nc2ccc3c(c2)N(C)C(=O)CS3)c1	-	-	-	-	-3.28	-
c1ccc(Cn2nnnc2C(c2ccccc2)N2CCN(c3nc4ccccc4s3)CC2)cc1 (configuration not stated)	-	-	-	-	-4.06	-
Cc1ccc(-c2nc(NC(=O)c3nn(C)cc3[N+](=O)[O-])sc2C)cc1C	-	-	45	-	-	-
C=CCn1c(=O)c2c3c(sc2n2c(Nc4ccccc4)nnc12)CCCC3	-	-	-	-	-3.7	-
O=C(c1ccc(Cl)cc1)C1CCN(C(=O)C2CC2)CC1	-	-	-	-	-	-
Cc1ccc(C)c(N2CCN(S(=O)(=O)c3ccc4[nH]c(=O)c(=O)[nH]c4c3)CC2)c1	-	-	-	-	-	-
O=C(NCc1ccco1)C(c1cccs1)N(Cc1ccccc1)C(=O)Cn1nnc2ccccc21 (configuration not stated)	-	-	-	-	-3.3	-
